Some test systems named below: HCT-15 colon; HT29 colon; SNB-75 CNS; SNB-19 CNS; U251 CNS; PC-3 prostate; UACC-62 melanoma; LOX IMVI melanoma; SK-MEL-28 melanoma.
Holding throughout (assay): NCI-60 one-dose screen, 48 h (100 = growth as untreated, 0 = no growth, -100 = all killed)
What all share (details): 10 µM unless noted

Each structure is given as a SMILES string. About 83,000 compounds went through this panel and 20% of them were active in at least one assay; those are over-represented in the sample as a whole.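 Cell lines were cultured in 96-well plates, exposed to a single compound concentration, and assessed for percent growth 48 hours later.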 A number with no mark means an inactive call. Calls of active or inactive are those of the source. The calls were made as follows: active = growth percent below 10; inactive = the rest.

For the compound `O=c1cc(CSc2nnc(SCc3cc(=O)oc4c3ccc3ccccc34)o2)c2ccc3ccccc3c2o1`, the growth with HCT-15 colon is 104%; in the assay with HT29 colon, 97%; with SNB-75 CNS it was 93%; in the assay on SNB-19 CNS, 107%; with U251 CNS, 97.2%; with PC-3 prostate, 89.9%. In addition, the results for the growth with UACC-62 melanoma, in the assay with LOX IMVI melanoma and in the assay with SK-MEL-28 melanoma were 99.6%, 88.7% and 109%, respectively.

On to `COc1ccc(SC2c3cc(OC)c(OC)cc3Oc3nc(N)c(C#N)c(N)c32)cc1` (configuration not stated), for which the growth was -62.2% (active) with HCT-15 colon; -24.9% (active) in the assay on HT29 colon; -65.2% (active) in the assay with SNB-75 CNS; -83% (active) with SNB-19 CNS; -98.6% (active) in the assay with U251 CNS; -76.8% (active) in the assay with PC-3 prostate. Also, the growth with UACC-62 melanoma is -75.1% (active); with LOX IMVI melanoma, -92.7% (active); in the assay on SK-MEL-28 melanoma, -70.1% (active).

In the case of `COc1cc2c(cc1O)CC[C@@H]1[C@@H]2CC[C@]2(C)[C@@H](NCCN(C)C)CC[C@@H]12`, the growth was -83.1% (active) in the assay on HCT-15 colon; -91.9% (active) in the assay on HT29 colon; -96.6% (active) in the assay with SNB-75 CNS; -79.6% (active) in the assay with SNB-19 CNS; -92.3% (active) in the assay with U251 CNS; -91.2% (active) with PC-3 prostate.

Turning to `Cn1nc(N)c2cc([C@@H]3Nc4ccc5[nH]ncc5c4[C@H]4C5CCC(C5)[C@@H]34)ccc21` (some centres not stated), the growth is 17.9% with HCT-15 colon; 11.6% in the assay on HT29 colon; -17.9% (active) with SNB-75 CNS; 29.5% in the assay with SNB-19 CNS; 21.1% in the assay on U251 CNS; 17.4% with PC-3 prostate. In addition, the growth in the assay on UACC-62 melanoma was 32.1%; with LOX IMVI melanoma, 38.8%; in the assay with SK-MEL-28 melanoma it was 53.2%.

`COc1ccc(-c2cc(-c3ccc(Nc4ccnc5cc(Cl)ccc45)cc3)nc(N3CCOCC3)n2)cc1`: the growth with HCT-15 colon was 20.7%; in the assay with HT29 colon, 8.19% (active); in the assay on SNB-75 CNS, -14.8% (active); in the assay with SNB-19 CNS, 28.2%; in the assay on U251 CNS, -37.7% (active); in the assay with PC-3 prostate, 46.9%. For the same compound, the growth in the assay on UACC-62 melanoma was 14.9%; in the assay with LOX IMVI melanoma, -58.6% (active); in the assay on SK-MEL-28 melanoma, 5.53% (active).

For `O=C(CN1CCCCC1)Nc1ccc2oc(=O)ccc2c1`, the growth in the assay with HCT-15 colon was 104%; in the assay with HT29 colon it was 104%; in the assay on SNB-75 CNS, 95.6%; in the assay on SNB-19 CNS, 98.4%; in the assay with U251 CNS, 102%; in the assay with PC-3 prostate it was 86.8%. The growth in the assay on UACC-62 melanoma is 97.7%; in the assay with LOX IMVI melanoma it was 96.6%; with SK-MEL-28 melanoma, 121%.

In the case of `NCCNc1nc(Nc2ccc(-c3nc4ccccc4[nH]3)cc2)c2cn[nH]c2n1`, the growth with HCT-15 colon is 101%; with HT29 colon it was 62.7%; in the assay on SNB-75 CNS it was 71.7%; in the assay with SNB-19 CNS, 66.5%; in the assay with U251 CNS it was -55.4% (active); in the assay on PC-3 prostate, 74%.

`Cc1cc(N2CCN(C)CC2)nc(NC2CCCC(Nc3ccnc4cc(Cl)ccc34)C2)n1` (configuration not stated): the growth with HCT-15 colon was -35.7% (active); in the assay on HT29 colon, -53.1% (active); with SNB-75 CNS, -25.6% (active); in the assay with SNB-19 CNS, 9.07% (active); in the assay with U251 CNS, -51.4% (active); in the assay on PC-3 prostate, 8.55% (active). The values for the growth with UACC-62 melanoma, with LOX IMVI melanoma and in the assay on SK-MEL-28 melanoma were -90.7% (active), -81.8% (active) and -75.8% (active), respectively.

As to `CC1=C[C@H]2c3c(c(O)c(O)c4oc5ccccc5c(=O)c34)[C@H](c3cc(O)c(O)c4oc5ccccc5c(=O)c34)[C@H]2C(C)(C)C1`, the growth with HCT-15 colon was 13.7%; with HT29 colon, 14.8%; in the assay on SNB-75 CNS, -29.7% (active); with SNB-19 CNS it was 13.8%; in the assay with U251 CNS, 5.08% (active); in the assay on PC-3 prostate, 5.67% (active). For the same compound, the growth in the assay with UACC-62 melanoma was -65.5% (active); in the assay on LOX IMVI melanoma, -78.9% (active); in the assay on SK-MEL-28 melanoma, 18.3%.

Consider `O=C(CCl)Oc1ccc(-c2ccccc2)c(Br)c1`, for which the growth in the assay with HCT-15 colon is 110%; in the assay with HT29 colon, 109%; in the assay on SNB-75 CNS it was 95.6%; in the assay with SNB-19 CNS it was 107%; with U251 CNS, 102%; in the assay with PC-3 prostate, 97.2%. In addition, the growth is 99.6% in the assay on UACC-62 melanoma, 97% in the assay on LOX IMVI melanoma and 107% in the assay on SK-MEL-28 melanoma.

Consider `NC(=NCCCOc1ccc(Cl)cc1)Nc1ccc(C(F)(F)F)cc1`, for which the growth was 54% in the assay with HCT-15 colon; 3.11% (active) in the assay with HT29 colon; 35.4% in the assay with SNB-75 CNS; 26.4% with SNB-19 CNS; 33% with U251 CNS; 26.9% in the assay with PC-3 prostate.

As to `COc1cc(-c2nn(C)nc2-c2cc3ccccc3s2)cc(OC)c1OC`, the growth in the assay with HCT-15 colon is 16.9%; with HT29 colon, -1.21% (active); in the assay with SNB-75 CNS, 48.1%; with SNB-19 CNS it was 26.7%; in the assay with U251 CNS it was 20.9%; in the assay with PC-3 prostate, 21.9%. Besides, the growth with UACC-62 melanoma was 26%; in the assay with LOX IMVI melanoma it was 38.3%; in the assay with SK-MEL-28 melanoma, 57.6%.

As to `COc1cc2c(cc1-c1c(C)noc1C)ncc1nc(C3CCOCC3)n([C@H](C)COC(F)F)c12`, the growth in the assay with HCT-15 colon was 22.8%; with HT29 colon, 24.5%; in the assay with SNB-75 CNS, 29.9%; in the assay on SNB-19 CNS it was 47.6%; in the assay with U251 CNS, 51.8%; with PC-3 prostate, 34.3%. Also, the figures for the growth with UACC-62 melanoma, with LOX IMVI melanoma and in the assay on SK-MEL-28 melanoma were 17.8%, 12.6% and 55.8%, respectively.

`CC[N+](CC)=c1sc2c(s1)C(c1ccc(Cl)cc1)Oc1ccc(Cl)cc1-2` (configuration not stated): the growth in the assay with HCT-15 colon was 62.9%; in the assay with HT29 colon it was 0.814% (active); in the assay with SNB-75 CNS it was 4.43% (active); in the assay with SNB-19 CNS, 12%; in the assay with U251 CNS, -53.8% (active); with PC-3 prostate, 3.92% (active). Besides, the growth in the assay on UACC-62 melanoma was -2.82% (active); with LOX IMVI melanoma, -62.7% (active); with SK-MEL-28 melanoma, 18%.

(Values after PubChem BioAssay (NCI).)
